Experimental data as given in PubChem BioAssay AID1159580 (chemical genetic matrix, 2015).
Where “and” joins values, the source holds several entries; their conditions need not be identical. Identical values can stand only once. Among all 5,500 compounds or so, about 2,000 (36%) were called active. About 18% were inconclusive and are not listed. No stated cut-off is given here; in the data, active means normalized growth mostly below about 0.91 (no sharp cut-off); inconclusive means no clear call, values can overlap the other calls; inactive means mostly above about 0.92. This is one part of the list.

Assay: chemical genetic growth profiling, strain panel (AID 1159580);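 further: tested at 20 µM; growth read once vehicle control cultures reached saturation at 30 °C; 1 = growth at the plate median or of vehicle wells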
Conditions: S. cerevisiae deletion strains, growth OD

Measured: normalized growth

CC1(C)O[C@@H]2CC3C4C[C@H](F)C5=CC(=O)C=CC5(C)C4C(O)CC3(C)[C@]2(C(=O)CO)O1 (stereo partly drawn)
inactive: locus YAL013W, strain DEP1, stronger effect = lower value 1.02 | locus YAL021C, strain ccr4, stronger effect = lower value 1 | locus YAL026C, strain drs2, stronger effect = lower value 0.993 | locus YAL030W, strain snc1, stronger effect = lower value 0.992 | locus YBL061C, strain skt5, stronger effect = lower value 0.979 | locus YBR009C, strain hhf1, stronger effect = lower value 1.01 | locus YBR021W, strain FUR4, stronger effect = lower value 1.02 | locus YBR023C, strain chs3, stronger effect = lower value 0.987 | locus YBR171W, strain sec66, stronger effect = lower value 0.985 | locus YBR229C, strain ROT2, stronger effect = lower value 1.02 | locus YBR231C, strain swc5, stronger effect = lower value 1 | locus YBR279W, strain paf1, stronger effect = lower value 0.976 | locus YCL011C, strain gbp2, stronger effect = lower value 0.982 | locus YCL016C, strain dcc1, stronger effect = lower value 0.96 | locus YCL029C, strain bik1, stronger effect = lower value 0.989 | locus YCL069W, strain vba3, stronger effect = lower value 0.995 | locus YCR088W, strain abp1, stronger effect = lower value 0.992 | locus YDL005C, strain med2, stronger effect = lower value 0.973 | locus YDL035C, strain GPR1, stronger effect = lower value 1.02 | locus YDL040C, strain nat1, stronger effect = lower value 0.983 | locus YDL074C, strain BRE1, stronger effect = lower value 1.04 | locus YDL101C, strain DUN1, stronger effect = lower value 1.02 | locus YDL134C, strain PPH21, stronger effect = lower value 1.02 | locus YDL185W, strain tfp1, stronger effect = lower value 0.991 | locus YDL192W, strain arf1, stronger effect = lower value 1.01 | locus YDR001C, strain nth1, stronger effect = lower value 0.983 | locus YDR069C, strain doa4, stronger effect = lower value 1 | locus YDR101C, strain arx1, stronger effect = lower value 1 | locus YDR137W, strain rgp1, stronger effect = lower value 1 | locus YDR159W, strain sac3, stronger effect = lower value 0.982 | locus YDR162C, strain NBP2, stronger effect = lower value 1.01 | locus YDR195W, strain ref2 0.997 | locus YDR297W, strain sur2, stronger effect = lower value 1 | locus YDR318W, strain mcm21, stronger effect = lower value 0.996 | locus YDR334W, strain swr1, stronger effect = lower value 0.985 | locus YDR335W, strain msn5, stronger effect = lower value 0.975 | locus YDR388W, stronger effect = lower value 0.99 | locus YDR392W, strain spt3, stronger effect = lower value 0.917 | locus YDR502C, strain sam2, stronger effect = lower value 0.991 | locus YEL003W, strain gim4, stronger effect = lower value 1.02 | locus YEL037C, strain rad23, stronger effect = lower value 0.979 | locus YEL061C, strain CIN8 (second series), stronger effect = lower value 0.987 | locus YEL061C, strain CIN8, stronger effect = lower value 1.01 | locus YER015W, strain faa2, stronger effect = lower value 0.996 | locus YER016W, strain bim1, stronger effect = lower value 0.971 | locus YER110C, stronger effect = lower value 0.988 | locus YER111C, strain swi4, stronger effect = lower value 0.975 | locus YER155C, strain BEM2 (second series), stronger effect = lower value 1.01 | locus YER155C, strain BEM2, stronger effect = lower value 1.01 | locus YER167W, strain BCK2, stronger effect = lower value 1.01 | locus YFR010W, strain ubp6, stronger effect = lower value 1.01 | locus YGL078C, strain dbp3, stronger effect = lower value 0.979 | locus YGL086W, strain mad1, stronger effect = lower value 1.01 | locus YGL167C, strain pmr1, stronger effect = lower value 0.996 | locus YGL173C, strain kem1, stronger effect = lower value 1 | locus YGL227W, strain vid30, stronger effect = lower value 0.988 | locus YGL240W, strain doc1, stronger effect = lower value 1.02 | locus YGL248W, strain PDE1, stronger effect = lower value 1.03 | locus YGL253W, strain hxk2, stronger effect = lower value 0.959 | locus YGR135W, strain pre9, stronger effect = lower value 0.98 | locus YGR252W, strain gcn5, stronger effect = lower value 0.984 | locus YHR013C, strain ard1, stronger effect = lower value 0.957 | locus YHR027C, strain rpn1, stronger effect = lower value 0.99 | locus YHR030C, strain SLT2, stronger effect = lower value 1.01 and 1.02 | locus YHR079C, strain IRE1 (second series), stronger effect = lower value 0.99 | locus YHR079C, strain IRE1, stronger effect = lower value 1.02 | locus YHR094C, strain hxt1, stronger effect = lower value 0.98 | locus YHR129C, strain ARP1, stronger effect = lower value 1.02 | locus YHR142W, strain chs7, stronger effect = lower value 0.941 | locus YHR200W, strain rpn10, stronger effect = lower value 0.998 | locus YIL066C, strain RNR3, stronger effect = lower value 1.02 | locus YIL073C, strain SPO22, stronger effect = lower value 0.999 | locus YIL125W, strain kgd1, stronger effect = lower value 0.99 | locus YIR030C, strain dcg1, stronger effect = lower value 0.998 | locus YJL092W, strain hpr5, stronger effect = lower value 1 | locus YJL095W, strain BCK1 (second series), stronger effect = lower value 0.978 | locus YJL095W, strain BCK1, stronger effect = lower value 1.04 and 1.03 | locus YJL115W, strain asf1, stronger effect = lower value 0.974 | locus YJL129C, strain trk1, stronger effect = lower value 0.953 | locus YJL134W, strain LCB3, stronger effect = lower value 1.01 | locus YJL154C, strain vps35, stronger effect = lower value 0.976 | locus YJL164C, strain tpk1, stronger effect = lower value 0.972 | locus YJL166W, strain qcr8, stronger effect = lower value 1.02 | locus YJL168C, strain set2, stronger effect = lower value 0.993 | locus YJL187C, strain SWE1 (second series), stronger effect = lower value 1.02 | locus YJR043C, strain POL32, stronger effect = lower value 1.02 | locus YJR066W, strain TOR1, stronger effect = lower value 0.954 | locus YJR075W, strain HOC1, stronger effect = lower value 1.03
